In PubChem BioAssay (NCATS):
Records with an inconclusive call do not appear. Where a call stands in place of a potency, no number is given. Activity calls are given as the source filed them. The call rests on the fitted dose curve; in most records, active means well fitted inhibition curve with a large enough effect; inconclusive means small, poorly fitted or top-dose-only effect; inactive means flat fitted curve, though single readings scatter.

experiment: P-glycoprotein substrates identified in KB-8-5-11 adenocarcinoma cell line, qHTS therapeutic library screen (AID 1346987); details: KB-8-5-11 (P-gp overexpressing) viability, CellTiter-Glo, 72 h; series mostly up to 44.5 µM; further: nearly all actives have a fitted effect of over 65% in size
In short: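 KB-8-5-11, a colchicine-selected P-gp-overexpressing KB-3-1 subline, was grown without colchicine for the assay. Cells were seeded at 500 cells/well, dosed in concentration-response and incubated 72 h at 37 degree C, 5% CO2. Viability was read by CellTiter-Glo luminescence.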
Potency means the concentration at half of the fitted maximal effect.

| SMILES | Potency |
| --- | --- |
| CC[C@]1(O)CC2CN(CCc3c([nH]c4ccccc34)[C@@](C(=O)OC)(c3cc4c(cc3OC)N(C)[C@H]3[C@@](O)(C(=O)OC)[C@H](OC(C)=O)[C@]5(CC)C=CCN6CC[C@]43[C@@H]65)C2)C1 (some centres not stated) | 1030 nM (active) |
| CN(C)C/C=C/C(=O)Nc1cccc(C(=O)Nc2ccc(Nc3nccc(-c4cccnc4)n3)cc2)c1 | inactive |
| CN(C)C/C=C/C(=O)Nc1cc2c(Nc3ccc(F)c(Cl)c3)ncnc2cc1OC1CCOC1 (configuration not stated) | 14600 nM (active) |
| Cc1cccc(Oc2cnc(=O)[nH]c2)c1 | inactive |
| CCOc1ccc2nc(SCCN3CCOCC3)[nH]c2c1 | inactive |
| C[C@@H]1C[C@@H]2O[C@H]2/C=C\C=C\C(=O)Cc2c(Cl)c(O)cc(O)c2C(=O)O1 | 1010 nM (active) |
| CC1(C(=O)O)CCCC2(C)C3=CCC4CC3(CCC12)CC4CO (configuration not stated) | inactive |
| C=C(C)C1CCC2(C(=O)O)CCC3(C(=O)O)C(CCC4C5(C)CCC(O)C(C)(C(=O)O)C5CCC43C)C12 (configuration not stated) | inactive |
| CCO[C@@H]1OC(=O)C[C@@H]1NC(=O)[C@@H]1CCCN1C(=O)[C@@H](NC(=O)c1ccc(N)c(Cl)c1)C(C)(C)C | inactive |
| COC(=O)C[C@H]1C(C)(C)[C@H](OC(=O)C(C)C)[C@@]2(O)C(=O)[C@]1(C)C1CC[C@]3(C)C(CC(=O)O[C@H]3c3ccoc3)[C@]13O[C@@H]32 (some centres not stated) | inactive |
| CC1(C)CC[C@]2(C(=O)O[C@@H]3O[C@H](CO)[C@@H](O)[C@H](O)[C@H]3O)CC[C@]3(C)C(=CCC4[C@@]5(C)C[C@@H](O)[C@H](O)[C@](C)(C(=O)O)C5CC[C@]43C)C2C1O (some centres not stated) | inactive |
| COc1cccc2cc3c(c(O[C@@H]4O[C@H](CO[C@@H]5O[C@H](CO)[C@@H](O)[C@H](O)[C@H]5O)[C@@H](O)[C@H](O)[C@H]4O)c12)C(C)OC3=O (some centres not stated) | inactive |
